Results published in PubChem BioAssay.
Active and inactive are the calls of the source.

Columns and labels:
[1] = tested on: Plasmodium falciparum Sir2 (PF13_0152, Sir2A); assay: Plasmodium falciparum Sir2A binding compounds – biochemical, small-molecule microarray, 635 nm fluorescence, primary screen (AID 1098); conditions: fluorescence 635 nm, higher = more signal;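 note: score merges spot fluorescence intensity with its signal-to-noise ratio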
[2] = probe aDKK1 binding to arrayed compounds – biochemical, biotinylated probe, 635/667 nm fluorescence, primary screen (AID 1099); conditions: small-molecule microarray, higher = more signal;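 note: score merges 667nm spot fluorescence with signal to noise across triplicate slides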
[3] = probe aCHRDL2 binding to arrayed compounds – biochemical, biotinylated probe, 635/667 nm fluorescence, primary screen (AID 1100); conditions: small-molecule microarray, higher = more signal
[4] = change in splice reporter luminescence, either direction, cell-based, HEK293, spliceosome inhibition project, primary screen (AID 1101); conditions: HEK293 splicing luciferase reporter, 24 h, higher = more signal, called active from +8 up or from −8 down;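 note: HEK293 cells carrying a splicing-competent luciferase reporter gene; test concentration not given here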
[5] = biological target: Fibroblast growth factor 10 (Homo sapiens) (UniProt O15520); assay: compounds binding fibroblast growth factor 10 – biochemical, small-molecule microarray, 635 nm fluorescence, primary screen (AID 1102); conditions: FGF10 binding, fluorescence 635 nm, higher = more signal
[6] = tested on: glycogen synthase kinase-3 (GSK3A per assay name; protocol says GSK3B); assay: compounds binding glycogen synthase kinase-3 – biochemical, small-molecule microarray, 635 nm fluorescence, GSK3A, primary screen (AID 1103); conditions: fluorescence 635 nm, higher = more signal; note: the record names both GSK3A and GSK3B
[7] = biological target: Epidermal growth factor receptor (Homo sapiens) (UniProt P00533); assay: compounds binding epidermal growth factor receptor – biochemical, small-molecule microarray, 635 nm fluorescence, primary screen (AID 1104); conditions: EGFR binding, higher = more signal;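 note: score merges 667 nm emission intensity with spot signal to noise over triplicate slides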
[8] = biological target: Follistatin-related protein 3 (Homo sapiens) (UniProt O95633); assay: compounds binding follistatin-related protein 3 – biochemical, small-molecule microarray, 635 nm fluorescence, primary screen (AID 1105); conditions: FSTL3 binding, higher = more signal;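 note: score merges emission near 667 nm and signal to noise per printed spot across three slides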
[9] = biological target: Dickkopf-related protein 1 (Homo sapiens) (UniProt O94907); assay: small molecules binding DKK1 protein – biochemical, small-molecule microarray, 635 nm fluorescence scan, primary screen (AID 1106); conditions: higher = more signal;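 note: score merges emission near 667 nm with signal to noise over three replicate slides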
[10] = tested on: Inhibin beta A chain (activin A); assay: small molecules binding activin A – biochemical, small-molecule microarray, 635 nm fluorescence scan, primary screen (AID 1107); conditions: INHBA, higher = more signal;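 note: mouse activin A protein probed at 4.33 µg/mL on printed slides; score merges bound-protein fluorescence near 667 nm with spot signal-to-noise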
[11] = tested on: Human papillomavirus type 1a protein E7 (residues 44-93); assay: small molecules binding HPV E7 44-93 – biochemical, small-molecule microarray, residues 44-93, 635 nm fluorescence, primary screen (AID 1108); conditions: fluorescence 635 nm, higher = more signal;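 note: E7 fragment applied at 1 µg/mL in TBST for 1 h at 4 C; score combines spot fluorescence with its signal to noise ratio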
[12] = hepatitis C replication reporter changes, two-sided – Huh7 cells, luciferase reporter, HCV replication inhibitor project, primary screen (AID 1109); conditions: Huh7 HCV replicon luciferase reporter, 48 h; higher = more signal;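 note: huh7 hepatoma cells harbouring a luciferase neomycin HCV replicon reporter; luciferase luminescence as measure of HCV replicon replication; test concentration not given here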
[13] = biological target: Left-right determination factor 2 (Homo sapiens) (UniProt O00292); assay: small molecules binding LEFTY2 protein – biochemical, small-molecule microarray, 635 nm fluorescence scan, primary screen (AID 1110); conditions: higher = more signal
[14] = biological target: Calmodulin-1 (Homo sapiens) (UniProt P0DP23); assay: small molecules binding calmodulin-1 with EGTA – biochemical, small-molecule microarray, Cy5-labelled CALM1, profiling panel (AID 1111); conditions: Cy5-CALM1 binding fluorescence, higher = more signal;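 note: labelled calmodulin applied in Tris saline Tween buffer holding calcium plus EGTA and DTT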
[15] = biological target: Calmodulin-1 (Homo sapiens) (UniProt P0DP23); assay: small molecules binding Ca-loaded calmodulin-1 – biochemical, small-molecule microarray, Cy5-labelled CALM1, plus calcium, artefact control for SMM control-protein annotation, profiling panel (AID 1112); conditions: Cy5-CALM1 binding fluorescence, higher = more signal;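 note: score merges spot fluorescence with signal to noise from triplicate slides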
[16] = probe aWnt5a binding to arrayed compounds – biochemical, biotinylated probe, 635/667 nm fluorescence, primary screen (AID 1113); conditions: small-molecule microarray, higher = more signal;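 note: score merges 667 nm fluorescence intensity with signal-to-noise per printed feature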
[17] = probe aShh binding to arrayed compounds – biochemical, biotinylated probe, 635/667 nm fluorescence, primary screen (AID 1114); conditions: small-molecule microarray, higher = more signal;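 note: probe is biotin-labelled aShh protein from a stem cell growth factor screen; measures binding of labelled protein to compounds printed on the slide; score merges feature fluorescence at 667 nm with signal-to-noise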
[18] = probe aNog binding to arrayed compounds – biochemical, biotinylated probe, 635/667 nm fluorescence, primary screen (AID 1115); conditions: small-molecule microarray, higher = more signal;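 note: probe is biotinylated aNog protein used at 0.15 µg/mL for 1 h at 4 C; z-score combines 667 nm fluorescence of each spot with its signal to noise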
[19] = biological target: Torsin-1A-interacting protein 1 (Homo sapiens) (UniProt Q5JTV8); assay: compound microarray binding of lysate hLAP1 – cell lysate, small-molecule microarray, COS7 lysate, 635/667 nm fluorescence, primary screen (AID 1116); conditions: 635 nm fluorescence, higher = more signal
[20] = biological target: Alpha-bungarotoxin (Bungarus multicinctus) (UniProt P60615); assay: compounds binding labelled alpha-BTX control protein – biochemical, small-molecule microarray, Alexa647 label, 635/667 nm fluorescence, artefact control for SMM control protein annotation, profiling panel (AID 1117); conditions: alpha-BTX-A647 binding fluorescence, higher = more signal
Alpha-bungarotoxin (Bungarus multicinctus), sequence (P60615 whole entry, looked up): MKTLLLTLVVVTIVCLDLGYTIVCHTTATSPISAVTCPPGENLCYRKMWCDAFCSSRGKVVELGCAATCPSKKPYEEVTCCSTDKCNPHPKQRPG

Torsin-1A-interacting protein 1 (Homo sapiens), sequence (Q5JTV8 whole entry, looked up): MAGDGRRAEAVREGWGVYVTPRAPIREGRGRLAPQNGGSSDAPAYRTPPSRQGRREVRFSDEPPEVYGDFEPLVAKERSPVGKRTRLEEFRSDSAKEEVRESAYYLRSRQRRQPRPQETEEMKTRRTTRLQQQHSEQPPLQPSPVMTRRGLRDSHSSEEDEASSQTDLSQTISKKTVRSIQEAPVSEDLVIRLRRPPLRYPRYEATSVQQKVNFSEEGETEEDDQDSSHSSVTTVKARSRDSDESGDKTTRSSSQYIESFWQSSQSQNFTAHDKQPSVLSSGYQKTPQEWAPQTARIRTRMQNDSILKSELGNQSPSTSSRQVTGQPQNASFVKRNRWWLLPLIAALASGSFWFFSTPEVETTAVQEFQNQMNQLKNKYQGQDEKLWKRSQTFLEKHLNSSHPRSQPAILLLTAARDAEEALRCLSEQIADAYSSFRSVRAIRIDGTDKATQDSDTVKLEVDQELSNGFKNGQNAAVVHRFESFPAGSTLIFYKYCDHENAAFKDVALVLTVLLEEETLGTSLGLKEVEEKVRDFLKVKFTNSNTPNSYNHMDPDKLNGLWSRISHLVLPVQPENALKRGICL
Follistatin-related protein 3 (Homo sapiens), sequence (O95633 whole entry, looked up): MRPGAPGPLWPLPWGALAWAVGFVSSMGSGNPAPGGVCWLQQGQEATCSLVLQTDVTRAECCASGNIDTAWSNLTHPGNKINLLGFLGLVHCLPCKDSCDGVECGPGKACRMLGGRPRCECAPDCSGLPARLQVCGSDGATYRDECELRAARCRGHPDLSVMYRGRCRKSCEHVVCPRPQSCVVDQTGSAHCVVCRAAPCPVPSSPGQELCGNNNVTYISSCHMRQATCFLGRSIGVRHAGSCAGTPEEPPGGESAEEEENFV
Dickkopf-related protein 1 (Homo sapiens), sequence (O94907 whole entry, looked up): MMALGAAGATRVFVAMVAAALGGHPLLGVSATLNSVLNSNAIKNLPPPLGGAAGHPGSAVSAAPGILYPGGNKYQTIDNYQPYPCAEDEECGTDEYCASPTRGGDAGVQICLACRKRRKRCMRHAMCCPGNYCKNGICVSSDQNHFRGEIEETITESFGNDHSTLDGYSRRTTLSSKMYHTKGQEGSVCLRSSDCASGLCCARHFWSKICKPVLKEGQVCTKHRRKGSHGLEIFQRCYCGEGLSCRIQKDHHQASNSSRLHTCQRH
Left-right determination factor 2 (Homo sapiens), sequence (O00292 whole entry, looked up): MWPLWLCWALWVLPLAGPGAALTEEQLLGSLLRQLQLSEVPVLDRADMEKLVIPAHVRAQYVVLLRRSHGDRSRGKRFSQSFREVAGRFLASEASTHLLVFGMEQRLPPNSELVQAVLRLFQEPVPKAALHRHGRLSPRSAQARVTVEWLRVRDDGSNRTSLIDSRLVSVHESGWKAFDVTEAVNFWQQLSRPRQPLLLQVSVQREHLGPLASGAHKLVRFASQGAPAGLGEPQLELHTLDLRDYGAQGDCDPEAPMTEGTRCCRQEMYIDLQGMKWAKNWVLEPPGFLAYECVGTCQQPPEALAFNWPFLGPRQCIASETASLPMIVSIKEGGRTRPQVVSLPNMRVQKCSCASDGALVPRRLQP
Fibroblast growth factor 10 (Homo sapiens), sequence (O15520 whole entry, looked up): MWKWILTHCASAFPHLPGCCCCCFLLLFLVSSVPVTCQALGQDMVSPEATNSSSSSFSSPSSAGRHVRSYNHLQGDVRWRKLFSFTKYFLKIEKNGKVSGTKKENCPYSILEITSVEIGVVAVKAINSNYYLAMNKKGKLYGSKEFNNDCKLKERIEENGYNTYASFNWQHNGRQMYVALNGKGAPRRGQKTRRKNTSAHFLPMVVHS
Epidermal growth factor receptor (Homo sapiens), sequence (P00533 whole entry, looked up): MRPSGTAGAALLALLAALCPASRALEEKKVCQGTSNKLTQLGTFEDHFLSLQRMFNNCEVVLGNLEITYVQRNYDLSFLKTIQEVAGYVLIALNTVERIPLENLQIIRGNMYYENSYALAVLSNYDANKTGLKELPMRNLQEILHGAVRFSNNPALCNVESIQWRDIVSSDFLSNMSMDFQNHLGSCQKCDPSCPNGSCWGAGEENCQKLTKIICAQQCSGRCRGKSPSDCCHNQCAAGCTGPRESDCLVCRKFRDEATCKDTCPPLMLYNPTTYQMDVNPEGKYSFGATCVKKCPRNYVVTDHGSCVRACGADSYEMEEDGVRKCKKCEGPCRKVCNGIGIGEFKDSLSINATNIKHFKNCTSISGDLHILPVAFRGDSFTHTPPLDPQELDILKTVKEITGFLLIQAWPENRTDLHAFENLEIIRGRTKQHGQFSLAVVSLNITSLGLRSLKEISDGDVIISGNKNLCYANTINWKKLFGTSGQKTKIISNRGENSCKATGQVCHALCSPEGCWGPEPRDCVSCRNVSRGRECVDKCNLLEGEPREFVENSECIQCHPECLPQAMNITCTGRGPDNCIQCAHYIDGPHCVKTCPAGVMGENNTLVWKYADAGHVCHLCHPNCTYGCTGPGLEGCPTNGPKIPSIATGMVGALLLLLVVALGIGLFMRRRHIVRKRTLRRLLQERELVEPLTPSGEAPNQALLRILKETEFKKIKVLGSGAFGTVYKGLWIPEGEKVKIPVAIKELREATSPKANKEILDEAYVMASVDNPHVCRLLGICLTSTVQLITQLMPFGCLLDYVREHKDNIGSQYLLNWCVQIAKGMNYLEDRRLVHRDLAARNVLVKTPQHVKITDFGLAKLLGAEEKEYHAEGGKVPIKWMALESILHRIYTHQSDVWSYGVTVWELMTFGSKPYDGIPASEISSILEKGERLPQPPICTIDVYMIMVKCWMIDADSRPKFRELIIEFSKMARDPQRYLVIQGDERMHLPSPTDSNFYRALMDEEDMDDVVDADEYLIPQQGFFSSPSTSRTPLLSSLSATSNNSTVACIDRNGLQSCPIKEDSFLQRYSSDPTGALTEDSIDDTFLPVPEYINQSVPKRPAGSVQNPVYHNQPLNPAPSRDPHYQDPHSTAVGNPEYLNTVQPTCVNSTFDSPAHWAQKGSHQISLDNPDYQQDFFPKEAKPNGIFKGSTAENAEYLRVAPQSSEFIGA

SMILES | composite z-score [1] | composite z-score [2] | composite z-score [3] | z-score [4] | composite z-score [5] | composite z-score [6] | composite z-score [7] | composite z-score [8] | composite z-score [9] | composite z-score [10] | composite z-score [11] | z-score [12] | composite z-score [13] | composite z-score [14] | composite z-score [15] | composite z-score [16] | composite z-score [17] | composite z-score [18] | composite z-score [19] | composite z-score [20]
C[C@@H]1NC(=O)[C@@]23C(=O)N[C@@H](Cc4ccccc4)C2[C@H](C)[C@@]2(C)O[C@H]2C3/C=C/C/C=C\CNC(=O)[C@@H]2CCCN2C1=O (stereo not given in full) | 0.685 | -0.33 | -0.339 | -0.0139 (inactive) | 0.0528 | -0.438 | -0.0154 | -0.165 | 0.0077 | 1.35 | -0.496 | 0.606 | -0.301 | -0.535 | -0.556 | -0.196 | -0.0553 | -0.122 | -0.313 | -0.123
CO[C@]12C=C(Br)[C@@H](C[C@@H]1c1cccc(C)c1)[C@@]1(CO1)C2=O | 1.53 | -0.306 | -0.284 | -0.258 (inactive) | 0.0635 | -0.207 | -0.14 | 0.261 | 0.0254 | 0.521 | 0.194 | -3.39 | 0.334 | -0.426 | -0.83 | -0.247 | -0.2 | -0.0852 | -0.373 | -0.157
CC(C)N1C(=O)c2ccccc2[C@@H](C(=O)NC2CC2)[C@@H]1c1ccc(CO)cc1 | 0.869 | -0.18 | -0.194 | 0.381 (inactive) | -0.114 | 0.621 | -0.0202 | 0.552 | 0.37 | 1.13 | -0.142 | 0.0045 | 0.415 | 1.01 | 0.343 | -0.0236 | -0.282 | -0.288 | 0.997 | 0.654
COC(=O)c1c(CC[C@@H](CO)NC(=O)N[C@H](Cn2cc(C3(O)CCCCC3)nn2)C(C)C)oc(C(C)=O)c1C(=O)OC | 0.997 | -0.0398 | -0.446 | -1.66 (inactive) | 1.07 | 0.859 | 0.557 | 1.1 | 0.788 | 0.368 | 1.01 | -0.415 | 0.724 | 0.169 | -0.715 | 0.002 | 0.151 | 0.141 | 0.748 | 1.65
C=C(/C(=C/C[C@H](OC(=O)c1ccncc1)c1ccc(CO)o1)c1cc(C(=O)OC)ccc1OC)C(C)C | 0.805 | -0.0125 | -0.0735 | 0.174 (inactive) | 0.909 | 0.851 | 0.0286 | 0.752 | 0.667 | 1.04 | 1.31 | -0.706 | 0.34 | -0.0383 | -0.748 | 0.0037 | 0.235 | -0.0247 | 0.602 | 0.0818
C=C(CCCC)/C(=C/C[C@@H](OC(=O)c1ccncc1)c1ccccc1OCCO)c1cnc2ccccc2c1 | 1.26 | 0.276 | 0.178 | 1.03 (inactive) | 1.44 | 1.15 | 1.02 | 1.33 | 0.736 | 1.69 | 1.33 | -2.77 | 0.845 | 0.616 | -0.759 | 0.16 | -0.0849 | -0.218 | 1.92 | 1.35
CN(C)c1ccc(C(O)C2C=CC3C(=O)N(c4ccccc4)C(=O)C3N2Nc2ccc([N+](=O)[O-])cc2)cc1 (stereo not given) | 1.53 | 0.604 | 1.16 | -0.0025 (inactive) | 0.704 | 1.29 | 0.332 | 0.974 | -0.204 | 1.4 | 1.37 | -1.52 | -0.162 | 0.603 | -0.534 | 0.0809 | 0.0697 | 0.638 | 0.926 | 1.46
CC(C)[Si](C#CCCCC#N)(O[C@H](c1ccccc1)c1cn([C@H](CO)Cc2ccccc2)nn1)C(C)C | 0.726 | -0.151 | 0.138 | -0.401 (inactive) | 0.61 | 0.709 | 0.52 | 1.36 | 0.598 | 0.0469 | 0.385 | -1.33 | 0.36 | 1.11 | 0.295 | -0.0459 | -0.0793 | 0.0392 | 0.222 | 0.559
O=C1O[C@@H](c2ccccc2)[C@@H](c2ccccc2)N2[C@@H](c3ccc(OCCO)cc3)[C@]3(C(=O)Nc4ccccc43)[C@@H](C(=O)O)[C@H]12 | 0.327 | -0.483 | 0.273 | -0.715 (inactive) | 0.119 | -0.739 | -0.38 | -0.415 | -0.32 | 0.758 | 0.908 | -1.47 | -0.318 | -0.0663 | 0.883 | 0.779 | 0.297 | 2.26 | -0.308 | 0.323
COc1cc(OC)c(C(O)C2C=CC3C(=O)N(c4ccccc4)C(=O)C3N2Nc2ccccc2)cc1Br (stereo not given) | 1.53 | 0.184 | 0.612 | 0.528 (inactive) | 0.247 | 0.176 | -0.487 | 0.39 | -0.386 | 0.791 | 1.4 | -0.801 | -0.263 | 1.02 | 0.285 | -0.0346 | -0.138 | -0.0604 | 0.474 | 0.665
Cc1ccc(S[C@]2(C(=O)O)CC(=O)N(Cc3ccccc3Cl)[C@@H]2c2ccc(CO)cc2I)cc1 | 0.534 | 1.47 | -0.217 | -0.565 (inactive) | -0.054 | 0.202 | 0.0365 | 0.653 | 1.18 | 0.164 | -0.455 | -1.77 | 0.0515 | -0.326 | -0.952 | -0.483 | 0.209 | -1.13 | -0.421 | -0.338
